Assay outcomes from PubChem BioAssay.
Only a selection was taken, and hits are over-represented in it overall.
RMI-FANCM inh: disruptors of RMI1/RMI2 association with MM2 peptide – biochemical, fluorescence polarization, human, primary screen. RMI core complex with F-MM2 peptide; stronger effect = lower value. FP signal (polarization) at 33 µM. hit rate 0.58% among 70,000. AID 1159607, 2016; in the data active = FP signal below about 40
Each line names hits and unclear results; the compound was inactive in the other large screens.

COCCNC(=O)Cc1csc(Nc2ccc(OC(F)(F)F)cc2)n1	none
CC12CCC(C(=O)Oc3ccc(-c4ccc(C#N)cc4)cc3)(CC1=O)C2(C)C (stereo unspecified)	none
Oc1c(Cl)cc(Cl)cc1/C=N\NC(=S)Nc1cc(C(F)(F)F)cc(C(F)(F)F)c1	none
Cc1ccc(O)c(C(CCN(C(C)C)C(C)C)c2ccccc2)c1 (stereo unspecified)	none
CC(=O)Oc1cccc2c1C(=O)c1c(OC(C)=O)cc(C(=O)O)cc1C2=O	RMI-FANCM inh 34
Fc1cc2[nH]cnc2cc1Cl	none
Cc1cc2c3c(c1)c(O)c(-c1ccccc1)c(=O)n3CCC2	none
Cc1nc2ccccc2c(=O)n1-c1cccc(NS(=O)(=O)c2cccc([N+](=O)[O-])c2)c1	none
O=C(c1cccc(Cl)c1)N1CCN(c2ccc(-c3ccc4c(c3)OCO4)nn2)CC1	none
O=C(COc1ccc(S(=O)(=O)Nc2ccccc2)cc1Cl)c1ccccc1	none
O=C(NCO)c1ccc([N+](=O)[O-])cc1	none
CCOc1ccc(-c2cc(=O)n(CC(=O)N3CCN(Cc4ccccc4)CC3)cn2)cc1	none
O=Cc1cnc2ccccc2n1	none
O=C(NCc1ccco1)Nc1ccc(OCc2ccccc2)cc1	none
Cc1ccc2sc(N(Cc3ccccc3)C(=O)C3CCCN3S(C)(=O)=O)nc2c1C (stereo unspecified)	none
CCOC(=O)c1c(N)sc(C)c1-c1ccccc1	none
CCc1c(C)c(C#N)c2nc3ccccc3n2c1N	none
O=C(Nc1sc2ccccc2c(=O)c1-c1ccc2c(c1)OCO2)c1cccs1	none
Cc1csc(NC(=O)CSc2ccc(NC(=O)C(C)C)nn2)n1	none
CCCN1CCCc2cc(CCNC(=O)Cc3cccc(C)c3)ccc21	none
O=C(O)C1CCCN1C(=O)c1cccs1 (stereo unspecified)	none
CC(C(=O)Nc1ccc(S(N)(=O)=O)cc1)N1C(=O)C2C3C=CC(C3)C2C1=O (stereo unspecified)	none
Cc1c2c(n3c(nc4ccccc43)c1C#N)N(C(C)c1ccccc1)CC2 (stereo unspecified)	none
O=C(O[C@@H]1Cc2c(O)cc(O)cc2O[C@@H]1c1cc(O)c(=O)c2c(O)c(O)cc([C@H]3Oc4cc(O)cc(O)c4C[C@H]3O)c2c1)c1cc(O)c(O)c(O)c1	none
O=C(c1cc2ccccc2s1)N1CCCN(c2nc3ccc(Cl)cc3s2)CC1	none
O=C1CC(c2ccc(O)cc2)Oc2cc(O)cc(O)c21 (stereo unspecified)	none
COc1cc2cc(C(=O)O)cc(-c3ccc(C)cc3)c2cc1OC	none
N#C/C(=C\c1ccc2noc(-c3ccccc3)c2c1)C(=O)Nc1sc2c(c1C(N)=O)CCCC2	none
CCc1nnc(NC(=O)c2ccc(COC)o2)s1	none
O=C(Nc1ccccc1C(=O)NCCCN1CCOCC1)c1ccccc1	none
Cc1cc(C)c(NC(=O)C(=O)NCC(c2ccc3c(c2)CCCN3C)N(C)C)c(C)c1 (stereo unspecified)	none
O=C(Cn1c(=O)n(Cc2ccc3c(c2)OCO3)c(=O)c2oc3ccccc3c21)Nc1cc(C(F)(F)F)ccc1Cl	none
O=C1C=CC(=NS(=O)(=O)c2ccc3ccccc3c2)C=C1	none
Cc1cccc(C(=O)O)c1O	none
Cn1c(-c2c(N)n(Cc3ccco3)c3nc4ccccc4nc23)nc2ccccc21	none
N#Cc1ncoc1-c1cccc(Cl)c1	none
CC(C)N1CCc2c(sc(NC(=O)c3ccnn3C)c2-c2nc3ccccc3s2)C1	RMI-FANCM inh -7
CCCN1CCCc2cc(CCNC(=O)C3CCCCC3)ccc21	none
COc1ccc(S(=O)(=O)Nc2cc(-c3c(O)ccc4ccccc34)c(O)c3ccccc23)cc1	none
Cc1ccc2c(c1)Cc1c(nc(-c3ccccc3)nc1SCC(=O)Nc1cccc(C(=O)O)c1)O2	RMI-FANCM inh 14
O=C(O)c1cccc2cccc(C(=O)O)c12	none
CCCCOc1ccc(S(=O)(=O)NCCOc2ccc3nnc(C)n3n2)cc1	none
O=C(Cc1ccc(F)cc1)NCCc1ccc(N2CCCC2)cc1	none
COC(=O)c1c(NC(=O)CSc2ncnc3[nH]ncc23)sc2c1CCC2	none
CC(C)NC(=O)Cc1csc2nc(-c3ccc(Cl)cc3)cn12	none
COc1ccc(CC(=O)Nc2sc3c(c2-c2nc4ccccc4s2)CCN(C(C)C)C3)cc1	none
Oc1c(Cl)cc(Cl)cc1C=Nc1ccc2nc[nH]c2c1	RMI-FANCM inh 12
O=C(CCN1C(=O)/C(=C\c2ccco2)SC1=S)Nc1cccc(Br)c1	RMI-FANCM inh 9
O=C(OCCOc1ccc(Cl)cc1Cl)c1ccccc1Cl	none
O=C(O)C=Cc1ccc(O)c(O)c1	none
O=C1NN=CC1CCCN=Cc1cc(Cl)cc(Cl)c1O (stereo unspecified)	RMI-FANCM inh 24
CCOC(=O)C(=CNNCCC#N)C(=O)OCC	none
CCOC(=O)c1sc(NC(=O)CSc2nnc(CSc3nc(C)cc(C)n3)o2)nc1C	none
CC1(O)CS(=O)(=O)CC1(C)O (stereo unspecified)	none
O=C(O)c1cc(O)c2c(c1)C(=O)c1cc(O)cc(O)c1C2=O	none
CN1c2ccccc2C(=O)/C(=N/Nc2ccccc2Cl)S1(=O)=O	RMI-FANCM inh -6
COc1ccccc1C(=O)NCCn1ncc2c(=O)n(Cc3ccc(C)cc3)cnc21	none
CCOC(=O)c1cc(-c2ccc(N)cc2)oc1C	none
CCOC(=O)C1CC2CN(S(=O)(=O)c3ccc(C)cc3)CC(C1)C2=O (stereo unspecified)	none
COC(=O)/C(C#N)=C(\C#N)c1ccc(Br)o1	RMI-FANCM inh 26
O=C(Nc1ccccc1)Nc1nc(C(=O)O)cs1	none
CC(C)=CCSc1nnc2c(n1)[nH]c1ccccc12	none
CC1=CC(=NS(=O)(=O)c2cccc([N+](=O)[O-])c2)C=CC1=O	RMI-FANCM inh -23
CCOC(=O)c1c(NC(=O)c2ccc([N+](=O)[O-])cc2)sc2c1CCC(C)C2 (stereo unspecified)	none
Clc1cc(Cl)cc(C=NCc2ccccc2)c1	RMI-FANCM inh 21
Cc1c2c(n3c(nc4ccccc43)c1C#N)SCC2	RMI-FANCM inh 24
O=C(COc1ncnc2cc(Cl)ccc12)c1ccccc1	none
CCOC(=O)c1c(C)oc2c1c1c(c3ccccc32)OCN(C2CCCCC2)C1	RMI-FANCM inh 31
N#Cc1c(N)nc(SCC(=O)c2ccc(O)c(O)c2)c(C#N)c1-c1ccc(OCc2ccccc2)cc1	RMI-FANCM inh 14
N#C/C(=C\c1ccc([N+](=O)[O-])cc1)c1nc2ccccc2[nH]1	none
Oc1c(Cl)cc(Cl)cc1C=Nc1cccc2cccnc12	RMI-FANCM inh 27
O=C(Nc1cccc2c1C(=O)c1ccccc1C2=O)c1ccc([N+](=O)[O-])cc1	none
CCOc1ccccc1N1C(=O)CNC1=S	none
c1ccc2c(c1)nc1n2CCN1	none
CN1C(=O)c2cccc(NC(=O)c3c(F)cccc3Cl)c2C1=O	none
O=C(Nc1nnc(Cc2ccc(F)cc2)o1)c1nc2ccccc2s1	none
Brc1ccc(-n2nnnc2/C=C/NCc2ccccc2)cc1	none
COc1ccc(S(=O)(=O)N(C)C)c(C)c1C	none
O=C(Nc1ccccc1)c1csc(-c2ccccc2)n1	none
O=c1ccc2cc(O)c(O)cc2o1	none
Nc1ccc(Cl)cc1-c1nc2ccccc2[nH]1	none
C=Cc1ccc(CSc2nccn3nc(-c4ccc(F)cc4)cc23)cc1	RMI-FANCM inh 34
CC1CN(C2=NCCN2)CC(C)O1 (stereo unspecified)	none
